# Measured values taken from PubChem BioAssay (NCATS).
# Inconclusive results are not listed. Where a call stands in place of a potency, no number is given. Activity calls are given as the source filed them. Unless noted, calls come from the whole dose curve; as a rule, active = well fitted curve in the direction sought with a large enough effect; inconclusive = small, poorly fitted or top-dose-only effect, or another doubt; inactive = no such curve, though single readings can be large; an effect the other way counts as inactive or inconclusive.
# Columns and labels:
# [1] = molecular target: Aldehyde dehydrogenase, mitochondrial (Homo sapiens) (UniProt P05091); assay: qHTS for Inhibitors of the Aldehyde Dehydrogenase Family (ALDH2) Validation screens (AID 2061302; active = well fitted inhibition curve with a large enough effect; title and protocol of this record describe different tests)
# [2] = molecular target: Aldehyde dehydrogenase, mitochondrial (Homo sapiens) (UniProt P05091); assay: qHTS for Inhibitors of the Aldehyde Dehydrogenase Family (ALDH2) Primary screen (AID 2061308); note: nearly all actives have a fitted effect of over 55% in size
# [3] = molecular target: Retinaldehyde dehydrogenase 3 (Homo sapiens) (UniProt P47895); assay: qHTS for Inhibitors of the Aldehyde Dehydrogenase Family (ALDH1A3) Validation screen (AID 2061312); note: nearly all actives have a fitted effect of over 45% in size
# [4] = molecular target: Retinaldehyde dehydrogenase 3 (Homo sapiens) (UniProt P47895); assay: qHTS for Inhibitors of the Aldehyde Dehydrogenase Family (ALDH1A3) Primary screen (AID 2061315)
# [5] = BET inhibitor-based combinations targeting novel dependencies in MECOM-rearranged (r) AML: SET-2 cell line (AID 2202231); conditions: SET-2 AML cells viability, CellTiter-Glo luminescence, 48 h; viability: hits give low values, concentration not given here; note: potency is the fitted concentration of half-maximal effect; nearly all actives have a fitted effect of over 35% in size
# Summary of the method: (§1)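 500 cells/well; 11-pt dose curve; 48 h, standard incubator; CellTiter-Glo luminescence after 15 min RT; DMSO/empty-well normalization; AUC plus Z-AUC (mean-centered within each line).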
# [6] = BET inhibitor-based combinations targeting novel dependencies in MECOM-rearranged (r) AML: OCI-AML3 cell line (AID 2202232); conditions: Potency: OCI-AML3 viability; note: potency is the fitted concentration of half-maximal effect; nearly all actives have a fitted effect of over 35% in size
# Summary of the method: as §1
# [7] = BET inhibitor-based combinations targeting novel dependencies in MECOM-rearranged (r) AML: HNT-34 cell line (AID 2202234); note: potency is the fitted concentration of half-maximal effect; nearly all actives have a fitted effect of over 35% in size
# Summary of the method: (§2)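 Cells were plated at 500 per well and exposed to each drug across an 11-point dose range for 48 hr at standard incubator conditions. Viability was read by CellTiter-Glo luminescence, and activity was expressed as AUC and per-cell-line Z-transformed AUC.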
# [8] = BET inhibitor-based combinations targeting novel dependencies in MECOM-rearranged (r) AML: UCSD-AML1 cell line (AID 2202235); note: nearly all actives have a fitted effect of over 40% in size; note: potency is the fitted concentration of half-maximal effect
# Summary of the method: as §2
# [9] = BET inhibitor-based combinations targeting novel dependencies in MECOM-rearranged (r) AML: AML-194 cell line (AID 2202237; note: potency is the fitted concentration of half-maximal effect; nearly all actives have a fitted effect of over 40% in size)
# Summary of the method: as §1
structure (smiles),measurement,setting,value
CC(C)c1c(C(=O)Nc2ccccc2)c(-c2ccccc2)c(-c2ccc(F)cc2)n1CC[C@@H](O)C[C@@H](O)CC(=O)O,Potency,[1],inactive
same,Potency,[2],inactive
same,Potency,[3],inactive
same,Potency,[4],inactive
same,Potency,[5],7.23 µM (active)
same,Potency,[6],3.23 µM (active)
same,Potency,[7],10.2 µM (active)
same,Potency,[8],7.23 µM (active)
same,Potency,[9],12.9 µM (active)
CCN(CC)CC#CCOC(=O)C(O)(c1ccccc1)C1CCCCC1 (stereo not given),Potency,[1],inactive
same,Potency,[3],inactive
Cc1cccc(C)c1NC(=O)C(C)N (stereo not given),Potency,[1],inactive
same,Potency,[3],inactive
Nc1nc(OCC2CCCCC2)c2[nH]cnc2n1,Potency,[1],inactive
same,Potency,[3],inactive
Cc1ccc(-c2cc(C(F)(F)F)nn2-c2ccc(S(N)(=O)=O)cc2)cc1,Potency,[1],inactive
same,Potency,[2],inactive
same,Potency,[3],inactive
same,Potency,[4],inactive
same,Potency,[8],inactive
COc1ccc(CN(CCN(C)C)c2ccccn2)cc1,Potency,[1],inactive
same,Potency,[3],inactive
CC(=O)[C@@]1(O)CC[C@H]2[C@@H]3CCC4=CC(=O)CC[C@]4(C)[C@H]3CC[C@@]21C,Potency,[1],inactive
same,Potency,[3],inactive
c1ccc2c(c1)CCCC2C1=NCCN1 (stereo not given),Potency,[1],inactive
same,Potency,[3],inactive
NCC(O)c1ccc(O)c(O)c1 (stereo not given),Potency,[1],inactive
same,Potency,[3],inactive
NC1CONC1=O (stereo not given),Potency,[1],inactive
same,Potency,[3],inactive
NC(=O)N1c2ccccc2C=Cc2ccccc21,Potency,[1],inactive
same,Potency,[3],inactive
CN(C)CCC(c1ccc(Br)cc1)c1ccccn1 (stereo not given),Potency,[1],inactive
same,Potency,[3],inactive
O=C(NOCC1CC1)c1cc(Br)c(F)c(F)c1Nc1ccc(I)cc1Cl,Potency,[1],inactive
same,Potency,[3],inactive
CC(N=C(NC#N)Nc1ccncc1)C(C)(C)C (stereo not given),Potency,[1],inactive
same,Potency,[3],inactive
CCN(CC)CCOC(=O)C1(C2CCCCC2)CCCCC1,Potency,[1],inactive
same,Potency,[3],inactive
